This note sets out measurements from PubChem BioAssay (NCATS).

Experiment [1] concerns CRL-7250. The experiment in a line: Cytotoxic Profiling of Annotated Libraries Using Quantitative High-Throughput Screening (AID 1296008). For max response: % is set by controls: 0 for no effect and ±100 for the full control effect. Note: nearly all actives have a fitted effect of over 60% in size. As to conditions: Five cell lines viability, CellTiter-Glo ATP luminescence, 48-72 h; max response: hits give low values. The procedure, abridged: (§1)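 Compounds were pin-transferred onto cells and incubated 48 or 72 hr at 37 degree Celsius, 95% humidity. CellTiter-Glo was added, plates sat 10 min at room temperature, then ATP-coupled luminescence was imaged as the viability read-out.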

The subject of experiment [2] is HEK293. The description is as above. As to conditions: Five cell lines viability, CellTiter-Glo ATP luminescence, 48-72 h; max response: hits give low values. A digest of the protocol: as §1
In experiment [3] the test system is HaCat. The description is as above. To be noted: Five cell lines viability, CellTiter-Glo ATP luminescence, 48-72 h; max response: hits give low values. A digest of the protocol: as §1
The subject of experiment [4] is CAOV3. In words: Primary qHTS to identify gynecologic anti-cancer compounds using libraries of approved drugs and bioactive compounds (AID 1345084). For activity change, negative = cytotoxicity: % is set by controls: 0 for no effect and ±100 for the full control effect. Note: nearly all actives have a fitted effect of over 55% in size. To be noted: Gynecologic cancer cell panel viability, ATPlite luminescence, 48 h; series mostly up to 57.5 µM. A digest of the protocol:
(§2)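 Luminescence from the ATPlite ATP-monitoring reagent indicates viable cell number; lower signal means cytotoxicity. Cells received compound 16 h after seeding and were exposed for 48 h across five concentrations.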

The test system of experiment [5] is HeLa. The description is as above. To be noted: Gynecologic cancer cell panel viability, ATPlite luminescence, 48 h; series mostly up to 57.5 µM. The procedure, abridged:
as §2

The subject of experiment [6] is JEG-3. Described as above. As to conditions: Gynecologic cancer cell panel viability, ATPlite luminescence, 48 h; series mostly up to 57.5 µM. A digest of the protocol: as §2
In experiment [7] the test system is OV90. The experiment is described as above. As to conditions: Gynecologic cancer cell panel viability, ATPlite luminescence, 48 h; series mostly up to 57.5 µM. The procedure, abridged: as §2
Experiment [8] has as its system CASKI. The experiment is described as above. To be noted: Gynecologic cancer cell panel viability, ATPlite luminescence, 48 h; series mostly up to 57.5 µM. A digest of the protocol: as §2
The subject of experiment [9] is Es-2. The description is as above. As to conditions: Gynecologic cancer cell panel viability, ATPlite luminescence, 48 h; series mostly up to 57.5 µM. A digest of the protocol: as §2
The subject of experiment [10] is PA-1. Described as above. As to conditions: Gynecologic cancer cell panel viability, ATPlite luminescence, 48 h; series mostly up to 57.5 µM. The procedure, abridged: as §2
In experiment [11] the test system is C33A. Described as above. As to conditions: Gynecologic cancer cell panel viability, ATPlite luminescence, 48 h; series mostly up to 57.5 µM. The procedure, abridged: as §2
Experiment [12] has as its system Hek293T. The description is as above. To be noted: Gynecologic cancer cell panel viability, ATPlite luminescence, 48 h, control line for the selectivity index; series mostly up to 57.5 µM. A digest of the protocol: as §2
Experiment [13] has as its system NIH3T3. The experiment in a line: Cytotoxic Profiling of Annotated Libraries Using Quantitative High-Throughput Screening (AID 1296008). For max response: % is set by controls: 0 for no effect and ±100 for the full control effect. Note: nearly all actives have a fitted effect of over 60% in size. As to conditions: Five cell lines viability, CellTiter-Glo ATP luminescence, 48-72 h; max response: hits give low values. The procedure, abridged: as §1
Experiment [14] concerns NIH3T3. The experiment in a line: qHTS assay to identify novel small-molecules to repurpose for Merkel cell carcinoma treatment (AID 1296009). Note: nearly all actives have a fitted effect of over 60% in size. As to conditions: MCC and control cell lines, CellTiter-Glo viability, 72 h; series mostly up to 44.8 µM. A digest of the protocol:
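Luminescence from CellTiter-Glo, read 10 min after addition at room temperature, reported viability following a 72 hr, 37 degree celsius treatment with NPC or MIPE compounds in titration; values normalized to plate controls.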

Inconclusive results are not listed. Unmarked numbers belong to inactive results. Calls of active or inactive are those of the source. Calls come from the whole dose curve; as a rule, active = well fitted curve in the direction sought with a large enough effect; inconclusive = small, poorly fitted or top-dose-only effect, or another doubt; inactive = no such curve, though single readings can be large; an effect the other way counts as inactive or inconclusive.
Potency is the fitted concentration of half-maximal effect.

Regarding `C=C1CC[C@@H]2[C@](C)(CO)[C@H](O)CC[C@@]2(C)[C@@H]1C/C=C1/C(=O)OCC1O` (some centres not stated), the Potency in experiment [1] is 18.4 µM (active); in [2], 7.31 µM (active). Further, the max response in experiment [3] is -10.5%. In addition, the Potency result in experiment [4], in experiment [5], in experiment [6] and in [7] was “inactive” throughout.

For the compound `N#Cc1ccc(Nc2nc(-c3ccc(O)cc3O)cs2)cc1C(F)(F)F`, the Potency is 5.8 µM (active) in [1]; 3.26 µM (active) in experiment [2]; 7.31 µM (active) in experiment [3]; 20 µM (active) in experiment [8]; 14.1 µM (active) in [9]; 7.94 µM (active) in experiment [5]. For the same compound, in experiment [10], the Potency was 8.91 µM (active).

For the compound `CC(O)C(C)n1ncn(-c2ccc(N3CCN(c4ccc(OCC5COC(Cn6cncn6)(c6ccc(Cl)cc6Cl)O5)cc4)CC3)cc2)c1=O` (configuration not stated), the outcome in experiment [1] was inactive. In experiment [2], the Potency is 16.4 µM (active). Further, the max response in experiment [3] is -3.2%. Further, the Potency result in [11], in [4], in experiment [8], in experiment [9], in experiment [5] and in experiment [12] was “inactive” throughout. Besides, the Potency result in experiment [10] was “inactive”.

On to `COC1CC(O[C@H]2CC[C@]3(C)C4CC[C@]5(C)C(C6=CC(=O)OC6)=CCC56OC46CC[C@@H]3C2)OC(C)C1O[C@@H]1O[C@H](CO[C@@H]2O[C@H](CO)[C@@H](O)[C@H](O)[C@H]2O)[C@@H](O)[C@H](O)[C@H]1O` (some centres not stated), for which the Potency in experiment [1] is 1.55 µM (active); in experiment [2], 1.74 µM (active); in [11], 2.82 µM (active); in [9] it was 3.16 µM (active); in experiment [5] it was 3.55 µM (active); in [12], 2.82 µM (active). Besides, the Potency in experiment [10] is 3.98 µM (active). For the same compound, the compound was called inactive in experiment [13]. For the same compound, the outcome in experiment [14] was “inactive [at 9.27 µM]”. Further, the activity change, negative = cytotoxicity in experiment [8] was -27.8% [at 11.6 µM].

In the case of `CCCCNc1ncc(C(=O)NCc2ccc(-n3ccnc3)cc2)c(NC2CCC(O)CC2)n1` (configuration not stated), the Potency in experiment [1] is 13 µM (active); in experiment [2], 7.31 µM (active); in experiment [3], 23.1 µM (active). Moreover, the Potency result in experiment [9] and in experiment [12] was “inactive” each time.

Consider `C=CC(=O)Nc1ccc2ncnc(Nc3cccc(Br)c3)c2c1`, for which the figures for the Potency in experiment [1], in experiment [2] and in experiment [3] were 5.8 µM (active), 20.6 µM (active) and 0.0461 µM (active), respectively. For the same compound, the Potency entry in [5], in experiment [12] and in experiment [7] was “inactive” throughout.

Consider `CC(C)C[C@@H]1NC(=O)[C@@H](Cc2ccccc2)NC(=O)C(CCCCCC(=O)C2CO2)NC(=O)[C@@H]2CCCCN2C1=O` (some centres not stated), for which the Potency in experiment [1] was 3.55 µM (active); in experiment [2] it was 2.82 µM (active); in experiment [3] it was 3.17 µM (active); in [8], 0.708 µM (active); in experiment [9] it was 2.24 µM (active). Besides, the Potency entry in experiment [11], in experiment [4], in experiment [5] and in [12] was “inactive” each time.

With `C=C1CC2OC(=O)C(=C)C2C(OC(=O)/C(C)=C\C)CC2(C)OC1=CC2=O` (configuration not stated), the Potency is 14.3 µM (active) in [1]; 2.86 µM (active) in experiment [2]; 12.8 µM (active) in [13]; 11.2 µM (active) in experiment [11]; 10 µM (active) in experiment [9]. Also, the Potency result in experiment [8], in experiment [5] and in experiment [7] was “inactive” in each case.

For `CC[C@@H](C)Nc1cc(C(=O)NC2CC3CC[C@@H](C2)N3c2ccc(C(=O)C3CC3)cn2)c(C)cc1C(N)=O` (some centres not stated), the Potency in [1] is 0.231 µM (active); in experiment [2], 0.0517 µM (active); in [3] it was 0.092 µM (active); in experiment [14], 0.184 µM (active); in experiment [4], 0.794 µM (active); in experiment [12] it was 0.316 µM (active). The Potency in experiment [7] and in [10] was 0.316 µM (active) throughout.

In the case of `CC(C)n1cnc2c(-c3cnc(N)nc3)nc(N3CCOCC3)nc21`, the Potency was 0.709 µM (active) in experiment [1], 1.78 µM (active) in experiment [2], 0.632 µM (active) in experiment [3] and 1.12 µM (active) in experiment [12]. The Potency result in experiment [11] and in [6] was “inactive” in each case.

As to `Fc1ccc(-c2nc(C3CCNCC3)sc2-c2ccnc(NC3CC3)n2)cc1`, the outcome in [1] was inactive. Moreover, the values for the Potency in experiment [2] and in experiment [3] were 1.64 µM (active) and 5.17 µM (active), respectively. For the same compound, the Potency entry in experiment [11], in experiment [12] and in experiment [7] was “inactive” each time.

`C[C@@H](N[C@H]1CCCC[C@@H]1NC(=O)c1ccc(Cl)cc1)c1cccc2ccccc12`: the max response in experiment [1] is 0.829%; in [3], -13%. Moreover, in experiment [2], the Potency was 20.6 µM (active). In addition, the Potency result in experiment [11], in experiment [8], in experiment [9], in [5], in experiment [12] and in experiment [7] was “inactive” each time. Besides, in experiment [10], the Potency entry is “inactive”.

For `CN1CCN(c2ccc(Nc3cc(-c4cccc(-n5ccc6cc(C7CC7)cc(F)c6c5=O)c4CO)cn(C)c3=O)nc2)CC1`, the results for the Potency in experiment [1], in [2] and in experiment [3] were 23.1 µM (active), 11.6 µM (active) and 18.4 µM (active), respectively. The Potency entry in experiment [11], in experiment [4], in experiment [8], in experiment [9], in [5] and in experiment [12] was “inactive” throughout. In addition, the Potency result in experiment [6] and in [7] was “inactive” throughout.

Consider `Cc1noc(-c2ccc(-c3ccc(CC(=O)O)cc3)cc2)c1NC(=O)O[C@H](C)c1ccccc1Cl`, for which the figures for the max response in [1] and in [2] were -11.1% and -3.72%, respectively. For the same compound, the Potency in [13] is 7.31 µM (active). For the same compound, the Potency entry in [11], in experiment [4], in experiment [8], in experiment [9], in experiment [5] and in experiment [12] was “inactive” throughout. In addition, the Potency result in experiment [6], in experiment [7] and in experiment [10] was “inactive” in each case.

Take `Cc1cc(Nc2nc(-c3ccccc3)nc3ccccc23)n[nH]1`: the Potency in experiment [1] was 5.17 µM (active); in experiment [2], 7.31 µM (active); in [13], 9.2 µM (active); in experiment [10] it was 10 µM (active). The Potency result in experiment [11], in [9] and in [7] was “inactive” each time.
